Screening data (PubChem)
CDC25B CDK2 inh – human CDC25B-CDK2/CyclinA binding inhibition | P30305+P24941 | z-score (concentration not given with the values) | actives 0.72% (n = 94,000) | AID 1259370 | HTRF CDC25B-CDK2/CyclinA binding, anti-His/anti-Flag; stronger effect = higher value; in the data active means z-score above about 3.2
HIV TAR-Tat – HIV-1 TAR-Tat binding disruption; actives 0.6% (n = 100,000); z-score (test concentration not listed); HIV-1 TAR RNA, Tat peptide displacement FRET; stronger effect = higher value; active means z-score of 3 or more in at least 2 runs
A number is an active result; – = inactive; · = no result given. In the library only some 0.86% were active in any assay of this set; here they are far more common.

SMILES	CDC25B CDK2 inh	HIV TAR-Tat
O=C(O)c1cccc(Nc2cc(N3CCOCC3)c3noc4c3c2C(=O)c2ccccc2-4)c1	–	7
Brc1cccc(C2Nc3cccc4cccc(c34)N2)c1	–	–
CC1(C)N([O-])C2=C(c3ccccc3C2=O)[N+](=O)C1(C)C	17	·
CC(C)NC(=O)CN1C(=O)CCSc2ccc(S(=O)(=O)N3CCCC3)cc21	·	–
Cc1ccccc1-c1noc(CCn2c(=O)[nH]c3cc4c(cc3c2=O)OCO4)n1	·	–
OCC1O[C@H](O)C(Cl)C(O)C1O (stereo partly drawn)	–	·
COc1ccccc1C1NC(=O)c2c(sc3c2CCN(C)C3)N1 (stereo not drawn)	4.5	–
Cc1cccn2c(=O)c(C(=O)NC(C)C)cnc12	–	–
CCOC(=O)c1cc(-c2ccc(S(=O)(=O)N3CCN(c4ccc(F)cc4)CC3)s2)on1	·	–
CC(C)CCN1CSC2=C(C#N)C(c3ccc(Cl)cc3)CC(=O)N2C1 (stereo not drawn)	–	–
CCC(Sc1nnc(CSc2ncccn2)n1-c1ccccc1)C(=O)OC (stereo not drawn)	–	–
Cc1cc(=O)n2[nH]c(NC(=O)c3ccco3)nc2n1	–	–
O=C(Cn1ncc2ccccc21)Nc1ccc(Br)cc1F	–	–
COc1ccc2c(c1)CCc1c-2n[nH]c1C(=O)N1CCCN(c2cc(=O)n(C)c(=O)n2C)CC1	·	–
Cc1nnsc1C(=O)Nc1ccc2nsnc2c1	–	–
O=c1c(NC2CCCC2)c(-c2ccccc2)c1=O	·	–
CCc1nn(CC(=O)NCCN2CCCCC2C)c(=O)c2cc3sccc3n12 (stereo not drawn)	–	–
Cc1oc(-c2ccc(Cl)cc2)cc1-c1nn2c(-c3ccco3)nnc2s1	–	–
CC1CCCN(c2cc(NCCO)c3c4c(onc24)-c2ccccc2C3=O)C1 (stereo not drawn)	–	–
COc1ccc(CNC(=O)Nc2cccc(SC)c2)cc1	–	·
Cc1cc(C)cc(OCc2cc(=O)n3oc(C)cc3n2)c1	–	–
CCOCCCNC(=O)C1CCN(c2nnc(N3CCCC3=O)s2)CC1	–	–
N#CC1=C2SCN(c3ccc(Br)cc3)CN2C(=O)CC1c1cccs1 (stereo not drawn)	–	–
Cn1cnc(S(=O)(=O)Nc2cccc3c2CCCC3)c1	·	–
O=C(O)CCCC(=O)Nc1cccc2cccnc12	–	–
SMILES	CDC25B CDK2 inh	HIV TAR-Tat
CCOC(=O)c1nn(-c2ccc(Cl)cc2)c(=O)c(C#N)c1C	–	–
Cc1cccc(N2CSC3=C(C#N)C(c4ccc(C)o4)CC(=O)N3C2)c1 (stereo not drawn)	–	–
O=C(O)c1ccc(Nc2cc(N3CCOCC3)c3noc4c3c2C(=O)c2ccccc2-4)cc1	11	32
CSc1nc2c(c(=O)[nH]1)C(c1cccc(O)c1)CC(=O)N2 (stereo not drawn)	–	–
Fc1ccccc1-c1nc(-c2ccccn2)no1	–	·
Cc1c(C(=O)O)oc2ccc3c(c12)C(=O)CC(C)(c1ccc(F)cc1)O3 (stereo not drawn)	–	–
COC(=O)c1ccc(C2CC(=O)NC3=C2C(=O)CC(c2cc(OC)ccc2OC)C3)cc1 (stereo not drawn)	–	–
Cc1c(N2CCN(S(=O)(=O)c3cccc4nsnc34)CC2)c(=O)n(C)c(=O)n1C	·	–
CCCC1N=C2c3ccccc3N=C(SCC(=O)Nc3ccccc3F)N2C1=O (stereo not drawn)	·	–
CCCCNC(=O)c1cc2c(=O)n3ccccc3nc2n1C	·	4.98
CCOc1ccc(N2CSC3=C(C#N)C(c4ccco4)CC(=O)N3C2)cc1 (stereo not drawn)	5.1	–
O=C1CC(c2ccco2)CC2=C1C(c1ccccc1)C1=C(N2)c2ccccc2C1=O (stereo not drawn)	12	–
CN(C(=O)c1ccc(F)cc1)C(c1cccs1)c1c[nH]c2ccccc12 (stereo not drawn)	–	–
C=CC1=C(C(=O)O)N2C(=O)[C@@H](NC(=O)C(=NO)c3csc(N)n3)[C@H]2SC1	·	33.1
CCCNC(=O)c1cc2oc3ccccc3c2n1C	–	–
Cc1cc(C)n(-c2nc3c(c(=O)n2CC(N)=O)CCCC3)n1	·	12
CO/N=C(/C(=O)N[C@@H]1C(=O)N2C(C(=O)O)=C(COC(C)=O)CS[C@H]12)c1csc(N)n1	·	–
COc1ccc(Br)cc1C1CC(=O)N2CN(Cc3ccccc3)CSC2=C1C#N (stereo not drawn)	3.2	–
Cc1ccc(C)c(NS(=O)(=O)c2ccc3c(c2)S(=O)(=O)N=CN3)c1	·	–
COc1cc(C2C(C#N)=C(N)OC3=C2C(=O)CCC3)cc(Br)c1OC (stereo not drawn)	–	·
CCOC(=O)c1ccc(N2CSC3=C(C#N)C(c4ccc(C)cc4)CC(=O)N3C2)cc1 (stereo not drawn)	6.13	–
CC1CCCN(c2cc(NCCCC(=O)O)c3c4c(onc24)-c2ccccc2C3=O)C1 (stereo not drawn)	–	–
CCc1ccc2ncc(S(=O)(=O)c3ccccc3)c(N3CCCC3)c2c1	9.11	–
O=C1CCN(c2cc(Nc3cccc(F)c3)c3c4c(onc24)-c2ccccc2C3=O)CC1	7.8	17
CCOc1ccc(C2CC(=O)N3CN(c4ccc(CCO)cc4)CSC3=C2C#N)cc1 (stereo not drawn)	7.2	–
SMILES	CDC25B CDK2 inh	HIV TAR-Tat
CCOC(=O)N1CCC(NC(=O)c2oc3ccc4c(c3c2C)C(O)CC2(CCCCC2)O4)CC1 (stereo not drawn)	–	–
O=C(c1cccs1)n1ccc(-c2ccc3c(c2)CCO3)n1	–	·
COc1ccc(Nc2ncccc2N)cc1	13	–
CN1C(C(=O)Nc2sc3c(c2C#N)CCC3)=CC(c2ccco2)=NS1(=O)=O	–	6.1
Cc1ccc(S(=O)(=O)NC(c2ccc(Cl)cc2)c2nnc(-c3ccccc3)o2)cc1 (stereo not drawn)	·	–
O=c1cc(-c2ccccc2)oc2cc(O)c(O)cc12	·	29
COc1ccc([C@@H]2CC(=O)c3c(O)cc(O[C@@H]4O[C@H](CO)[C@@H](O)[C@H](O)[C@H]4OC4O[C@@H](C)[C@H](O)[C@@H](O)[C@H]4O)cc3O2)cc1O (stereo partly drawn)	·	4.41
CC1=C(c2ccccc2)S(=O)(=O)NC1=NCCCN1CCN(C2CCCCC2)CC1	–	–
COc1ccc(C2CC(=O)N3CN(Cc4ccco4)CSC3=C2C#N)c(OC)c1 (stereo not drawn)	5.93	–
COc1ccc(N2CSC3=C(C#N)C(c4cccc(OC)c4OC)CC(=O)N3C2)c(OC)c1 (stereo not drawn)	5.7	–
N#CC1=C2SCN(Cc3ccccc3)CN2C(=O)CC1c1ccc(Br)cc1 (stereo not drawn)	–	–
CCCCNc1nc(-c2ccccc2F)no1	·	–
CCOC(=O)C1=C(C)NC2=C(C(=O)C(C(=O)OC)C(C)C2)C1c1ccccc1C (stereo not drawn)	–	–
O=C(CSc1nc2ncccc2[nH]1)N1CCCC1	·	–
O=C(O)/C=C/C(=O)Nc1ccc2c(c1)C(=O)c1ccccc1C2=O	6.1	·
Cc1ccc(-n2nc3ccc(N)cc3n2)cc1Cl	–	–
CC(=O)c1ccc(NC(=O)CSc2nnc(-c3ccc4ccccc4c3)n2C)cc1	6.91	·
Cc1ccc2nc(N(CCCN(C)C)C(=O)c3ccc4c(c3)OCCO4)sc2c1	·	–
CC(Sc1nc2c(c(=O)[nH]1)CCCC2)C(=O)Nc1ccc(Br)cc1 (stereo not drawn)	–	12.9
CCOC(=O)CN1CSC2=C(C#N)C(c3ccc(F)cc3)CC(=O)N2C1 (stereo not drawn)	–	–
O=C1c2ccccc2-c2onc3c(N4CCOCC4)cc(Nc4cccc(F)c4)c1c23	–	–
CC(C)C(=O)N1N=C(c2ccncc2)CC1(O)C(F)(F)F (stereo not drawn)	–	·
